According to the supplement of paper PMC9694430:

tested on: LOC_OS01G39600-cb002; assay: thermal shift delta Tm vs DMSO control; higher = stronger stabilization (binding); settings: 12.5 µM; protein concentration 2 µM
Outline: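 Rice kinase domain constructs were expressed in E. coli, purified, and tested by differential scanning fluorimetry with compound added in DMSO. Each well of a 96-well plate held 19.5 μl of 2 μM kinase in 100 mM potassium phosphate pH 7.5, 150 mM NaCl, 10% glycerol and 5 × SYPRO Orange, and fluorescence was read from 25°C to 95°C at 0.05°C/s. The melting temperature shift is the mean of triplicates, taken against protein with DMSO alone after Boltzmann fitting.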

Going from `CCOc1cc2ncc(C#N)c(Nc3ccc(OCc4ccccn4)c(Cl)c3)c2cc1NC(=O)/C=C/CN(C)C` [Neratinib (HKI-272)] to `CCOc1cc2ncc(C#N)c(Nc3ccc(F)c(Cl)c3)c2cc1NC(=O)/C=C/CN(C)C` [Pelitinib (EKB-569)], the “thermal shift delta Tm” value falls from 5.12 °C to 4.78 °C.

Going from `COc1cc2nccc(Oc3ccc(NC(=O)Nc4cc(C)on4)c(Cl)c3)c2cc1OC` [Tivozanib (AV-951)] to `COc1cc2ncnc(Nc3ccc(Cl)cc3F)c2cc1OC`, the “thermal shift delta Tm” value rises from -0.67 °C to 1.07 °C.

Compared with `O=C1NC(=O)C(c2ccccc2[N+](=O)[O-])=C1Nc1ccc(O)c(Cl)c1`, `CN(C)Cc1cccc(N/C(=C2\C(=O)Nc3cc(C(N)=O)ccc32)c2ccccc2)c1` is higher in “thermal shift delta Tm” value: -0.46 °C for the first, 0.07 °C for the second.

First: Cc1c(C(=O)N2CCOc3ccc(-c4ccc(N)nc4)cc3C2)ccc(S(C)(=O)=O)c1F
Second: CCCS(=O)(=O)Nc1ccc(F)c(C(=O)c2c[nH]c3ncc(-c4ccc(Cl)cc4)cc23)c1F [Vemurafenib (PLX4032, RG7204)]
The “thermal shift delta Tm” value of the first is lower: -0.01 °C for the first, 11.7 °C for the second.

Compared with `Cn1nccc1Nc1nccc(-c2ccn([C@H](CO)c3ccc(Cl)c(F)c3)c(=O)c2)n1`, `CN(C[C@@H]1COCCO1)S(=O)(=O)Nc1ccc2ccc3ncc(-c4cnn(C)c4)cc3c(=O)c2c1` is higher in “thermal shift delta Tm” value: 0.18 °C for the first, 2.41 °C for the second.

Going from `COc1cc2c(N3CCN(C(=O)Nc4ccc(OC(C)C)cc4)CC3)ncnc2cc1OCCCN1CCCCC1` [Tandutinib (MLN518)] to `COc1cc(C(=O)N2CCC(N3CCN(C)CC3)CC2)ccc1Nc1ncc2c(n1)N(C)c1ccccc1C(=O)N2C`, the “thermal shift delta Tm” value falls from 0.57 °C to -0.15 °C.

Compared with `C[C@@H]1COCCN1c1cc(=O)n2c(n1)N(Cc1cncc(Cl)c1)[C@H](C(F)(F)F)CC2`, `COC(=O)Nc1ccc(-c2nc(N3CCOCC3)c3cnn(C4CCN(C(=O)OC)CC4)c3n2)cc1` is lower in “thermal shift delta Tm” value: 0.34 °C for the first, -0.17 °C for the second.

Compared with `COc1ccc(F)c(F)c1C(=O)c1cnc(NC2CCN(S(C)(=O)=O)CC2)nc1N`, `COc1cc(N2CCC(N(C)C)CC2)ccc1Nc1ncc(Cl)c(Nc2ccccc2P(C)(C)=O)n1` is lower in “thermal shift delta Tm” value: 0.19 °C for the first, -6.92 °C for the second.

Compared with `O=C(NCc1ccccc1)c1csc(Nc2ccncn2)n1` [Thiazovivin], `CC[C@H](CO)Nc1nc(NCc2ccccc2)c2ncn(C(C)C)c2n1` [Roscovitine (Seliciclib,CYC202)] is higher in “thermal shift delta Tm” value: 0.44 °C for the first, 0.5 °C for the second.

Compared with `CCN(CC)CCCCNc1ncc2cc(-c3cc(OC)cc(OC)c3)c(NC(=O)NC(C)(C)C)nc2n1`, `CCN(CC)CCCC(C)Nc1ccnc2cc(Cl)ccc12` (configuration not stated) [Chloroquine Phosphate] is higher in “thermal shift delta Tm” value: -0.12 °C for the first, -0.06 °C for the second.

Going from `O=c1cc(N2CCOCC2)oc2c(-c3ccc4c(c3)OCCO4)csc12` to `Oc1cccc(-c2nc(N3CCOCC3)c3oc4ncccc4c3n2)c1`, the “thermal shift delta Tm” value rises from 0.21 °C to 0.74 °C.

First: Nc1ccc(C(=O)Nc2cccc(-c3nc(N4CCOCC4)c4oc5ncccc5c4n3)c2)cn1
Second: Nc1ccc(-c2ccc3ncc4ccc(=O)n(-c5cccc(C(F)(F)F)c5)c4c3c2)cn1 [Torin 2]
The “thermal shift delta Tm” value of the first is lower: 0.13 °C for the first, 0.74 °C for the second.

Compared with `O=C(NC[C@H](O)CO)c1ccncc1Nc1ccc(I)cc1F`, `CC1(C)CNc2cc(NC(=O)c3cccnc3NCc3ccncc3)ccc21` [Motesanib Diphosphate (AMG-706)] is lower in “thermal shift delta Tm” value: -0.15 °C for the first, -0.19 °C for the second.

First: Cc1cc(Nc2ncnc3ccc(NC4=NC(C)(C)CO4)cc23)ccc1Oc1ccn2ncnc2c1 [Irbinitinib (ARRY-380, ONT-380)]
Second: Cc1ccc(NC(=O)c2cccc(C(C)(C)C#N)c2)cc1Nc1ccc2ncn(C)c(=O)c2c1
The “thermal shift delta Tm” value of the first is lower: -4.96 °C for the first, 0.04 °C for the second.

First: C=C(C)[C@@H]1CC[C@]2(C)CC[C@]3(C)[C@H](CC[C@@H]4[C@@]5(C)CC[C@H](O)C(C)(C)[C@@H]5CC[C@]43C)[C@@H]12 [Lupeol]
Second: CO[C@H]1C[C@@H]2CC[C@@H](C)[C@@](O)(O2)C(=O)C(=O)N2CCCC[C@H]2C(=O)O[C@H]([C@H](C)C[C@@H]2CC[C@@H](OCCO)[C@H](OC)C2)CC(=O)[C@H](C)/C=C(\C)[C@@H](O)[C@@H](OC)C(=O)[C@H](C)C[C@H](C)/C=C/C=C/C=C/1C [Everolimus (RAD001)]
The “thermal shift delta Tm” value of the first is lower: 0.07 °C for the first, 0.54 °C for the second.

Going from `CCn1c(N)c(C(=O)NC)c(=O)c2ccc(C#CC(C)(O)COC)nc21` (configuration not stated) to `COc1ccc(S(=O)(=O)N(CCO)c2ccccc2CN(C)C/C=C/c2ccc(Cl)cc2)cc1` [KN-93 Phosphate], the “thermal shift delta Tm” value rises from -1.69 °C to -0.38 °C.

Going from `CCOc1cc(C(=O)N2CCC(N3CCN(C)CC3)CC2)ccc1Nc1ncc2c(n1)N(C1CCCC1)c1ccccc1C(=O)N2C` to `Cc1cc(Nc2cc(N3CCN(C)CC3)nc(/C=C/c3ccccc3)n2)n[nH]1`, the “thermal shift delta Tm” value rises from -0.95 °C to 2.83 °C.

First: C[C@@H](N)[C@H]1CC[C@H](C(=O)Nc2ccncc2)CC1
Second: Clc1ccc(C2(c3ccc(-c4cn[nH]c4)cc3)CCNCC2)cc1
The “thermal shift delta Tm” value of the first is higher: 0.45 °C for the first, -0.39 °C for the second.

`COc1ccc(CCNCc2ccc(OCc3ccc(Cl)nc3)c(OC)c2)cc1OC` was tested, and the “thermal shift delta Tm” value was 0.48 °C.
